Screening results: PubChem, National Center for Advancing Translational Sciences (NCATS)
TbPYK inhibitor: T. brucei pyruvate kinase inhibition. TbPYK enzyme, Kinase-Glo Plus ATP luminescence, 45 min. Potency, µM (titrated, usually from 76.8 µM), for inactives: top-dose activity, negative = inhibition, actives largely listed as inhibitors. 410,000 compounds, 0.12% hits; also: nearly all actives have a fitted effect of over 50% in size
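Enzyme and substrate buffer are dispensed first and compound is pin-transferred. ADP at 130 uM final then starts the reaction, which runs 45 min at room temperature. Detection reagent is added for 10 min before luminescence is imaged.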
RE007 growth inh: less growth of the S. pombe RE007 Vpr strain | S. pombe RE007 Vpr strain, BacTiter-Glo ATP luminescence, 24 h | Potency, µM (series often up to 92.2 µM), for inactives: top-dose activity change, negative = less growth, hits mostly inhibitors | 360,000 compounds, 0.21% hits; active = well fitted falling curve with a large enough effect; inconclusive = small, poorly fitted or top-dose-only effect; inactive = no such curve, though single readings can be large or run the other way; also: nearly all actives have a fitted effect of over 50% in size
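Fission yeast RE007 carrying one integrated HIV-1 vpr copy, seeded at OD 0.01 in PMG+AL medium with 23 nL pinned compound. Grown 24 h at 30 degrees; viability read by BacTiter-Glo luminescence after 5 min.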
FBPA Giardia inh: blocks Giardia fructose-bisphosphate aldolase activity | A8B2U2 | purified Giardia FBPA | Potency, µM (series often up to 59.6 µM), for the others: at the highest dose activity, negative = inhibition, actives largely listed as inhibitors | 290,000 compounds, 0.71% hits; also: nearly all actives have a fitted effect of over 55% in size
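40 nM FBPA preincubated 10 min at RT with compound (up to 57.5 uM final), then substrate plus GAPDH/TPI/NAD/arsenate coupling and diaphorase/resazurin added. Fluorescence read after 20 min at RT, 525/598 nm.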
LmPK inhibitor: LmPK (Leishmania mexicana) enzyme inhibition; Q27686; purified LmPK, Kinase-Glo ATP luminescence, 1 h; Potency, µM (doses to about 57.5 µM), without a hit: at the top dose activity change, negative = inhibition, most hits filed as inhibitors; 290,000 compounds, 0.37% hits; AID 1721
Target sequence (Q27686 whole entry, looked up): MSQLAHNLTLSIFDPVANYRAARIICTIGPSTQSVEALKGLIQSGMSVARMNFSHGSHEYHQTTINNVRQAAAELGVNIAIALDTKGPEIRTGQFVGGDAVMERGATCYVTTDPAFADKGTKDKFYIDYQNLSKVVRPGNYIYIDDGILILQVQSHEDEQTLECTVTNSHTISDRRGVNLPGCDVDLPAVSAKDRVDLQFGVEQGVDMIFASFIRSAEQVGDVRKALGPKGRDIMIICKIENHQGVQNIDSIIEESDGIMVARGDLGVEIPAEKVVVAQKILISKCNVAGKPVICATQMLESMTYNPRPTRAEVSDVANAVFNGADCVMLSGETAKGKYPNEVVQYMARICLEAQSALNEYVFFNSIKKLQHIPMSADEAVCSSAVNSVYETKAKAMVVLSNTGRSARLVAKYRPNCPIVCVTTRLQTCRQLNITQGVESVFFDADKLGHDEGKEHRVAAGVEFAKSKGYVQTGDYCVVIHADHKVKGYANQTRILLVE
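In 50 mM imidazole pH 7.2 with 7 mM MgCl2, LmPK (0.1 nM) turned over PEP (0.5 mM) and ADP (0.1 mM) for 1 h at room temperature. Luciferase read-out of ATP.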
Active calls of the source: *; ! = not confirmed by another sample; [ ] = remark or other dose. An excerpt weighted towards active compounds, which were near 0.95% of everything screened. Unless noted, calls follow the shape of the dose curve; as a rule, active = well fitted curve in the direction sought with a large enough effect; inconclusive = small, poorly fitted or top-dose-only effect, or another doubt; inactive = no such curve, though single readings can be large; an effect the other way counts as inactive or inconclusive. % is scaled to controls: 0 for no effect and ±100 for the full control effect; potency is read from the fitted curve at half-maximal effect.

Results for COc1cccc([C@@H]2Oc3ccc(OC)cc3[C@H](O)[C@H]2O)c1 ?
FBPA Giardia inh: 3%

Results for CN(C)C(=O)Nc1ccc(Oc2ccc(Cl)cc2)cc1 ?
FBPA Giardia inh: 4%

What do the screens show for `CCOC(=O)C1CCN(C2CC(=O)N(c3cccc(Cl)c3)C2=O)CC1` (stereo unspecified)?
TbPYK inhibitor: -15%; RE007 growth inh: 10µM*; FBPA Giardia inh: 2%; LmPK inhibitor: 1%

How did Cc1ccc(/C=[N+](\[O-])c2ccc(N(C)C)cc2)c2nsnc12 do in these assays?
TbPYK inhibitor: -20%; RE007 growth inh: 4µM*; FBPA Giardia inh: inconclusive; LmPK inhibitor: -2%

How did COc1cccc(-n2c(-c3ccc4[nH]c(C)c(C)c4c3)n[nH]c2=S)c1 do in these assays?
TbPYK inhibitor: 7.9µM*; RE007 growth inh: -2%; FBPA Giardia inh: 9%; LmPK inhibitor: -4%

Results for COc1cc(CNc2ncc(-c3ccc(Br)cc3)n2C)cc(OC)c1OC ?
TbPYK inhibitor: 8%; RE007 growth inh: -14%; FBPA Giardia inh: inconclusive; LmPK inhibitor: -3%

How did COc1cc(/C=N/N(C)c2ccccc2)cc(Cl)c1O do in these assays?
TbPYK inhibitor: 4%; RE007 growth inh: 28µM*; FBPA Giardia inh: -13%; LmPK inhibitor: -2%

How did O=C(N/N=C/c1cccnc1)c1[nH]ncc1Br do in these assays?
TbPYK inhibitor: -13%; RE007 growth inh: -27%; FBPA Giardia inh: -4%; LmPK inhibitor: 18µM*

How did Clc1ccccc1-c1cncnc1NCCN1CCOCC1 do in these assays?
FBPA Giardia inh: -2%

How did Cc1ccc(-n2c(-c3cccnc3)n[nH]c2=S)c(C)c1 do in these assays?
RE007 growth inh: 5%[3.69 µM]; FBPA Giardia inh: -20%; LmPK inhibitor: 13µM*

Results for CCOc1ccc(NC(=O)c2ccccn2)cc1 ?
TbPYK inhibitor: -12%; RE007 growth inh: inconclusive; FBPA Giardia inh: 0%; LmPK inhibitor: 13µM*

How did CC(C)N(C)Cc1cn(C)nc1-c1ccc(Oc2ccccc2)cc1 do in these assays?
TbPYK inhibitor: 3%; RE007 growth inh: -1%; FBPA Giardia inh: 14%; LmPK inhibitor: 4%

Results for COc1ccccc1OCCCn1cc(C#N)c2ccccc21 ?
TbPYK inhibitor: 3%; RE007 growth inh: 2%; FBPA Giardia inh: 20µM*; LmPK inhibitor: 1%

How did Cc1cccc(-c2n[nH]c(=S)n2Cc2ccccc2)c1 do in these assays?
TbPYK inhibitor: inconclusive; RE007 growth inh: 7%; FBPA Giardia inh: 8%; LmPK inhibitor: 18µM*

Results for C[C@@H]1O[C@@]2(CS1)CN1CCC2CC1 ?
TbPYK inhibitor: -7%

Results for CC(C)(C)NC(=O)NC(=O)CN1CCN(c2ccccc2)CC1 ?
TbPYK inhibitor: -1%; RE007 growth inh: 2%; FBPA Giardia inh: 5%; LmPK inhibitor: -2%

Results for O=C(O)CSCC(=O)NC1CCSC1=O (stereo unspecified) ?
TbPYK inhibitor: 1%

How did CCN1CCN(CCCNC(=O)Cn2nc(C)n3c(cc4cc(C)ccc43)c2=O)CC1 do in these assays?
TbPYK inhibitor: -9%

Results for COc1cccc(/C=N/Nc2nnc(C)n2N)c1O ?
TbPYK inhibitor: -3%; RE007 growth inh: 15%; FBPA Giardia inh: -11%; LmPK inhibitor: 4%

How did c1ccc(OCc2nc3ccccc3[nH]2)cc1 do in these assays?
TbPYK inhibitor: 0%; RE007 growth inh: -4%; FBPA Giardia inh: -7%; LmPK inhibitor: 11µM*

How did O=C(Nc1ccc(N2CCCCC2)cc1)c1ccccc1 do in these assays?
TbPYK inhibitor: -17%; RE007 growth inh: inconclusive; FBPA Giardia inh: 2%; LmPK inhibitor: 3.5µM*

Results for Cc1cc(CNC(=O)[C@@H]2C[C@H]2[C@@H](NP(=O)(c2ccccc2)c2ccccc2)c2ccccc2)nn1C ?
FBPA Giardia inh: 11%

Results for Cn1c(=O)c(C(=O)NNC(=O)c2cccc(Cl)c2)c(O)c2ccccc21 ?
TbPYK inhibitor: 0%; RE007 growth inh: 13µM*; FBPA Giardia inh: 8%; LmPK inhibitor: 2%
